# Compound activity from PubChem.
# Hits are enriched below; roughly 7.7% of the tested compounds scored in any of these assays.
# RE007 growth inh: qHTS Assay for Inhibitors of the HIV-1 protein Vpr | AID 651644, 2012 | 0.21% of 360,000 active | Potency, µM (highest dose often 92.2 µM), without a hit: at the top dose activity change, negative = less growth, hits mostly inhibitors | S. pombe RE007 Vpr strain, BacTiter-Glo ATP luminescence, 24 h; active means well fitted falling curve with a large enough effect; inconclusive means small, poorly fitted or top-dose-only effect; inactive means no such curve, though single readings can be large or run the other way; further: potency means the concentration at half of the fitted maximal effect; nearly all actives have a fitted effect of over 50% in size
#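 Fission yeast strain RE007, carrying one chromosomally integrated HIV-1 vpr copy, was seeded at OD 0.01 in PMG+AL medium with 23 nL pinned compound. After 24 h at 30 °C and 99% humidity, viability was read by BacTiter-Glo luminescence.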
# FBPA Giardia inh: qHTS Assay for Inhibitors of Fructose-1,6-bisphosphate Aldolase from Giardia Lamblia | A8B2U2 | purified Giardia FBPA | Potency, µM (top dose mostly 59.6 µM), inactives show at the highest dose activity, negative = inhibition, usual class: inhibitors | 0.71% of 290,000 active | AID 2451, 2010; further: potency means the concentration at half of the fitted maximal effect; nearly all actives have a fitted effect of over 55% in size
# Target sequence (A8B2U2 whole entry, looked up): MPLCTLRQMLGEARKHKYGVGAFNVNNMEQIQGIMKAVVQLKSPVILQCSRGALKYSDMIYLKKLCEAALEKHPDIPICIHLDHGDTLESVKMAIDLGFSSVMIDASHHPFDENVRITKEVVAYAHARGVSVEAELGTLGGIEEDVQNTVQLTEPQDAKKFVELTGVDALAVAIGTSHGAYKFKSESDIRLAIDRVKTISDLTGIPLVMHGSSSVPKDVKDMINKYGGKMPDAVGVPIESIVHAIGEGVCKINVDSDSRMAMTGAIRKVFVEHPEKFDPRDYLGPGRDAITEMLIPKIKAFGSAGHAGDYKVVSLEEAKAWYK
#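 Giardia FBPA (40 nM reagent) was preincubated 10 min at RT with compound (up to 57.5 uM final), then substrate plus GAPDH/TPI/NAD/arsenate coupling system with diaphorase/resazurin was added; resorufin fluorescence (525/598 nm) was read after 20 min.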
# TbPYK inhibitor: qHTS of Trypanosoma Brucei Inhibitors; pyruvate kinase (Trypanosoma brucei), Q57TT1; TbPYK enzyme, Kinase-Glo Plus ATP luminescence, 45 min; Potency, µM (doses to about 76.8 µM), without a hit: top-dose activity, negative = inhibition, actives largely listed as inhibitors; 0.12% of 410,000 active; further: potency means the concentration at half of the fitted maximal effect; nearly all actives have a fitted effect of over 50% in size
#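 Activity of T. brucei pyruvate kinase was followed by Kinase-Glo Plus luminescence after the enzyme reacted 45 min at room temperature with 130 uM ADP (final) and substrate. Test compounds were added before ADP at multiple concentrations.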
# Sm TGR inh: qHTS Assay for the Inhibitors of Schistosoma Mansoni Peroxiredoxins; Schistosoma mansoni thioredoxin glutathione reductase (TGR), Q962Y6; purified TGR, DTNB reduction, TNB absorbance 405 nm; Potency, µM (titrated, usually from 114 µM), for inactives: at the top dose activity change, negative = inhibition, most hits filed as inhibitors; 3% of 360,000 active; AID 485364, 2010; further: potency means the concentration at half of the fitted maximal effect; nearly all actives have a fitted effect of over 60% in size
#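 First, TGR (20 nM dispensed) and NADPH were mixed with compound. Second, a 15 min room-temperature incubation followed. Third, further NADPH and then DTNB were added to start the reaction. Finally, TNB absorbance was monitored kinetically.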
# HCMV inh: qHTS Assay for inhibitors of the human cytomegalovirus (HCMV) | HFF cells, HCMV-luciferase reporter, 72 h; active compounds read low | activity change, negative = inhibition, % at 57.5 µM | 4.5% of 410,000 active | AID 1259415, 2018; in the data active means activity change below about -60%; inconclusive means no clear call, values can overlap the other calls; inactive means above about -39%
#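 After 16 h attachment at 37C, HFF cells received test compound and HCMV-luciferase (1 PFU/cell); reporter luminescence read 72 h later, data normalized against buffer-only and known inhibitor Salinomycin.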
# FMDV antiviral: High Throughput Screening for Foot and Mouth Disease Virus Antivirals; AID 1159524, 2015; 1.2% of 410,000 active; Potency, µM (series often up to 57.9 µM), without a hit: at the top dose activity change, negative = inhibition, hits mostly inhibitors; FMDV antiviral cell-based qHTS; calls by dose curve; tested in HEK293T cells; further: read-out not given here; potency means the concentration at half of the fitted maximal effect; nearly all actives have a fitted effect of over 45% in size
# Numbers without * were called inactive; ? = inconclusive; . = no result shown; [ ] = dose if it differs, or a comment. Unless noted, the call rests on the fitted dose curve; in most records, active means well fitted curve in the direction sought with a large enough effect; inconclusive means small, poorly fitted or top-dose-only effect, or another doubt; inactive means no such curve, though single readings can be large; an effect the other way counts as inactive or inconclusive. On the % scale 0 is the no-effect control and ±100 the full control effect.
SMILES,RE007 growth inh,FBPA Giardia inh,TbPYK inhibitor,Sm TGR inh,HCMV inh,FMDV antiviral
COc1cccc(-c2cc(C(=O)Nc3cc(Cl)ccc3O)on2)c1,.,.,0%,-13%,39,56%
COc1cc(NC(=O)COc2ccc(-n3ccnc3)cc2)cc(OC)c1,12%,5%,-1%,-7%,-87*,?
COc1ccc(CNc2ncncc2-c2ccc3c(c2)OCO3)c(OC)c1,.,-1%,.,.,.,-11%
COc1cc(=O)n2c(c1C(=O)NCc1cccc(F)c1)CCN(Cc1cccnc1)CC2,.,.,.,.,.,-3%
CN(C)C(=O)CSc1nnc(-c2ccco2)n1-c1ccccc1,7%,.,0%,.,19,2%
CCCCN(CC)CCNC(=O)c1cc2c(=O)[nH]c3ccc(C)cc3c2s1,0%,6%,-3%,-2%,-65*,-27%
CCOc1ccc(/C=C/c2nc(C#N)c(N3CCN(c4ccc(OC)cc4)CC3)o2)cc1,.,.,-3%,0%,-32,-14%
COc1ccc(Cc2nnc(N/N=C/c3ccc(O)cc3)[nH]c2=O)cc1OC,5%,9%,0%,-9%,-100*,-25%
Cc1ccc(C)c(N2CCN(c3ncnc4c3nc3n4CCCCC3)CC2)c1,.,.,-2%,9%,3,-7%
CN(C)c1ccc(C=c2c3ccccc3n3c2c2ccccc2[n+]3C)cc1,?,.,?,.,-98*,25µM*
Cc1ccc(OCC(=O)c2ccc(Cl)s2)c([N+](=O)[O-])n1,-19%,?,3%,3.5µM*,56,65%
Cc1nonc1CN(C)C(=O)c1cc(COc2ccc(F)cc2Cl)on1,2%,.,1%,0%,-8,3%
N#CC1=C(N)OC2=C(CN(Cc3ccccc3)C/C2=C\c2cccnc2)C1c1cccnc1 (configuration not stated),17%,?,0%,22µM*,-32,?
CCSc1ncc(Cl)c(C(=O)Nc2nc3ccc(S(C)(=O)=O)cc3s2)n1,.,.,2%,-6%,-26,-22%
C[C@H](CO)N1C[C@H](C)[C@@H](CN(C)C(=O)Nc2ccc3c(c2)OCO3)OCc2cn(nn2)CCCC1=O,.,.,.,.,7,.
O=C(Nc1ccc2nc3n(c(=O)c2c1)CCCC3)c1cccc(F)c1,-16%,6%,6%,-4%,1,33%
Cc1cc(NC(=O)CCC(=O)N(Cc2ccco2)C(C(=O)NC2CCCC2)c2ccc(F)cc2)no1 (configuration not stated),-5%,2%,2%,2%,-63*,-11%
OC1=C(O)c2nc3cc(F)ccc3nc21,15%,?,-1%,13µM*,37,-9%
COc1ccc(N2CCN(C3CCCN(S(=O)(=O)c4ccccc4)C3)CC2)cc1 (configuration not stated),1%,.,-6%,-3%,-31,-1%
COc1ccc(Oc2coc3c(CN4CCOCC4)c(O)ccc3c2=O)cc1,0%,1%,0%,45µM*,18,-1%
COc1ccc(Nc2nc(N3CCN(S(=O)(=O)N(C)C)CC3)nc3ccccc23)cc1,-8%,4%,-2%,2%,-85*,-17%
CC(C)c1ccc(C2NC(=S)NC3=C2C(=O)CC(C)(C)C3)cc1 (configuration not stated),7%,6%,2%,-5%,-71*,-29%
COc1cc2c(cc1OC)CN(CC(=O)Nc1ccc(S(=O)(=O)N3CCCC3)cc1)CC2,-9%,.,2%,-6%,-22,-11%
Cc1ccc(Cl)cc1N1CCN(C(=O)c2ccc(CS(=O)(=O)c3ccc(Br)cc3)o2)CC1,.,.,1%,2%,-68*,?
COC(=O)[C@@H]1C[C@@]2(O)[C@@H](O)[C@@H](O)[C@@H](O)C[C@H]2N1Cc1cc(OC)cc(OC)c1,4%,-1%,7%,-14%,-100*,16%
SMILES,RE007 growth inh,FBPA Giardia inh,TbPYK inhibitor,Sm TGR inh,HCMV inh,FMDV antiviral
O=C1COc2ccc(C(=O)NC3CC3)cc2N1,-5%,1%,1%,3%,50,-5%
CN1C(=O)c2ccccc2Sc2ccc(NC(=O)COc3ccc(F)cc3)cc21,.,.,-7%,-2%,?,-18%
N#CCC(=O)N/N=C/c1cc(-c2ccccc2)n(-c2ccc(Cl)cc2)c1-c1ccccc1,1%,0%,-4%,1%,?,25µM*
CCOc1nc2c(c(-c3cccs3)c1C#N)Cc1ccccc1-2,-3%,4%,1%,16%,21,-22%
COc1cccc(CNC(=O)CCc2c(C)nc3c(c2C)c(=O)n(C)c(=O)n3C)c1,.,.,2%,-5%,8,9%
COc1ccccc1C1CN(Cc2cccn2-c2ncccn2)Cc2ccccc2O1 (configuration not stated),.,.,.,.,.,-19%
COc1ccc2[nH]c(=O)c(CN(CCN3CCCC3)C(=O)Nc3ccccc3Cl)cc2c1,-18%,2%,-2%,-26%,-88*,-15%
N=c1n(CC(=O)c2ccc(Br)cc2)c2ccccc2n1Cc1ccccc1,2%,.,-5%,-5%,-61*,-12%
O=C(Nc1ccccc1)c1cccn(Cc2ccccc2)c1=O,-14%,5%,-1%,6%,-31,3%
COc1ccc(CNC(=O)c2cccc(-n3cnc4cccnc43)c2C)cc1,.,.,3%[15.4 µM],-2%,0,-10%
CC1CCC(C(C)C)C(OCC(O)CNC(C)c2ccccc2)C1 (configuration not stated),5%,2%,-1%,-1%,-98*,?
O=C(Nc1ccc(Cl)c(C(F)(F)F)c1)C1CCN(S(=O)(=O)c2cccc3nonc23)CC1,.,.,-4%,1%,?,32µM*
O=C(CN1C(=O)c2cccnc2Oc2ccc(Cl)cc21)Nc1cccc(C(F)(F)F)c1,.,.,-1%[15.4 µM],1%,0,-1%
C/C(=N\NC(=O)c1ccccc1Cl)c1ccccn1,?,?,-6%,8%,-97*,30%
CN(NC(=O)c1ccc(Cl)cc1)c1nc(-c2ccccc2)nnc1C(F)(F)F,1%,4%,3%,10%,-105*,32µM*
Cc1ccc(OCC(=O)Nc2cccnc2Cl)cc1C,22%,-1%,2%,10%,-61*,57%
O=C(C(=Cc1ccccc1)CN1CCCCC1)c1ccccc1,5%,.,-11%,.,-76*,3.5µM*
Cc1ccc(S(=O)(=O)N2CCCCC2)cc1NC(=O)CSc1ncnc2ccccc12,-10%,0%,-7%,0%,-71*,-16%
Cc1ccc(C2C(=O)N(C3CCCCCC3)CC(=O)N2C(C)C)cc1 (configuration not stated),.,.,-6%,16%,?,-9%
